Reference: PubChem BioAssay (Tox21)
Where “and” joins values, the source holds several entries; their conditions need not be identical. Identical values can stand only once. Inconclusive results are not listed. A structure can be active in one record and inactive in another. Calls of active or inactive are those of the source. Unless noted, calls follow the shape of the full dose curve.

Key:
[1] = Nuclear factor erythroid 2-related factor 2/antioxidant responsive element (Nrf2/ARE) small molecule agonists: qHTS cell viability counter screen in human keratinocytes (AID 1919968; active = well fitted curve in the direction sought with a large enough effect in the repeat runs; an effect the other way counts as inactive or inconclusive; also: nearly all actives have a fitted effect of over 55% in size)
Summary of the method: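 Stably transfected HaCaT (KeratinoSens), 1,500/well. Test agents in DMSO were applied for 23 h, 37 C/5% CO2. CellTiter-Fluor was incubated 1 h before the fluorescence read.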

[2] = Nuclear factor erythroid 2-related factor 2/antioxidant responsive element (Nrf2/ARE) small molecule agonists: luciferase reporter gene qHTS assay in human keratinocytes (AID 1919969); also: nearly all actives have a fitted effect of over 35% in size; also: potency is read from the fitted curve at half-maximal effect
[3] = target: Gonadotropin-releasing hormone receptor (Homo sapiens) (UniProt P30968); experiment: Human gonadotropin-releasing hormone receptor (GnRHR) small molecule agonists, calcium flux assay in GnRHR-HEK293 cells (AID 1920063); also: nearly all actives have a fitted effect of over 35% in size
Summary of the method: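 Stable human GnRHR HEK293 line. 18 h plating, then calcium dye for 1 h at 37 C. Agonist-mode compound addition from DMSO stocks; fluorescence monitored 3 min.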

[4] = target: KiSS-1 receptor (Homo sapiens) (UniProt Q969F8); experiment: Human kisspeptin (KISS1R) small molecule agonists, calcium flux assay in KISS1R-HEK293 cells (AID 1920064; active = well fitted curve in the direction sought with a large enough effect in the repeat runs; an effect the other way counts as inactive or inconclusive)
Summary of the method: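 After overnight (18 h) culture at 37 C/5% CO2, human KISS1R-HEK293 cells received calcium dye for 1 h, then test compound; emission at 540 nm (excitation 480 nm) was tracked for 3 min.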

[5] = G protein-coupled receptor (GPCR) small molecule agonists, calcium flux assay: HEK293 wild type cell line counter screen (AID 1920065)
Summary of the method: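 Following 18 h incubation at 37 C/5% CO2, plates got calcium dye for 1 h; compounds, ATP or DMSO were then pinned in and fluorescence followed kinetically (480/540 nm).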

[6] = p53 small molecule agonists, cell-based qHTS assay with human liver microsomes (AID 1963577)
Summary of the method: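 Cells carrying a p53-responsive bla reporter were rested 5 h (37 C, 5% CO2) before compound transfer. Human liver microsomes plus NADPH, 0.5 mg/mL final apiece, supplied metabolism during the 16 h 37 C exposure.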

[7] = p53 small molecule agonists, cell-based qHTS assay with rat liver microsomes (AID 1963578)
Summary of the method: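 Fluorescence from a beta-lactamase reporter under a p53 response element was measured after cells had been incubated 16 h at 37 C with test compound and rat liver microsomes plus NADPH (0.5 mg/mL final each).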

[8] = p53 small molecule agonists, cell-based qHTS assay with human liver microsomes: qHTS cell viability counter screen (AID 1963579); also: nearly all actives have a fitted effect of over 45% in size
Summary of the method: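 Seed p53RE-bla cells at 4,000 per well; incubate 5 h at 37 C; add compound, human liver microsomes and NADPH; incubate 16 h at 37 C; add CellTiter-Glo; after 30 min at room temperature, read luminescence.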

[9] = p53 small molecule agonists, cell-based qHTS assay with rat liver microsomes: qHTS cell viability counter screen (AID 1963580); also: nearly all actives have a fitted effect of over 45% in size
Summary of the method: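 Cytotoxicity counter screen: intracellular ATP measured by CellTiter-Glo luminescence in the same wells as the beta-lactamase reporter read, on HCT-116 p53RE-bla cells exposed 16 h at 37 C to compounds with rat liver microsomes and NADPH, each 0.5 mg/mL final.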

[10] = p53 small molecule agonists, cell-based qHTS assay: qHTS cell viability counter screen (AID 1963581); also: nearly all actives have a fitted effect of over 45% in size
Summary of the method: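 qHTS counter screen: 16 h compound exposure at 37 C of p53RE-bla HCT-116 cells (4,000 per well, seeded 5 h prior), cell viability by ATP luminescence.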

[11] = p53 small molecule agonists, cell-based qHTS assay (AID 1963582; active = well fitted activation curve with a large enough effect in the signal ratio in the repeat runs, not every such curve was filed as active; the % refers to the signal ratio)
Summary of the method: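 Measured: fluorescence from cleaved LiveBLAzer substrate. System: p53RE-bla cells, 16 h compound treatment at 37 C, 2 h substrate step at room temperature.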

[12] = target: 5-hydroxytryptamine receptor 2A (Homo sapiens) (UniProt P28223); experiment: 5-hydroxytryptamine receptor 2A (HTR2A) small molecule antagonists, cell-based qHTS assay (AID 1963586); also: nearly all actives have a fitted effect of over 45% in size
Summary of the method: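 CHO cells stably expressing human HTR2A were plated for 18 h at 37 C, then loaded with calcium dye for 1 h. Compounds were preincubated 5 min at room temperature before DOI (4 nM solution) was added. Kinetic fluorescence was read for 3 min.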

[13] = target: 5-hydroxytryptamine receptor 2A (Homo sapiens) (UniProt P28223); experiment: 5-hydroxytryptamine receptor 2A (HTR2A) small molecule agonists, cell-based qHTS assay (AID 1963587); also: nearly all actives have a fitted effect of over 30% in size
Summary of the method: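 CHO cells stably expressing human HTR2A, plated 18 h, loaded with calcium dye 1 h at 37 C. Agonist mode: compounds added and intracellular calcium fluorescence recorded kinetically for 2 min at 1 sec intervals.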

[14] = target: Muscarinic acetylcholine receptor M1 (Homo sapiens) (UniProt P11229); experiment: Cholinergic receptor muscarinic 1 (CHRM1) small molecule antagonists, cell-based qHTS assay (AID 1963588); also: nearly all actives have a fitted effect of over 40% in size
Summary of the method: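 Compounds were tested at 15 concentrations in three independent runs. Dye-loaded CHRM1-CHO cells were exposed 5 min at room temperature before stimulation by acetylcholine added at 50nM. Intracellular calcium was read kinetically on FDSS for 3 min.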

[15] = target: Muscarinic acetylcholine receptor M1 (Homo sapiens) (UniProt P11229); experiment: Cholinergic receptor muscarinic 1 (CHRM1) small molecule agonists, cell-based qHTS assay (AID 1963589); also: nearly all actives have a fitted effect of over 35% in size
Summary of the method: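 Kinetic fluorescence (1 s intervals) of calcium-sensitive dye in human M1 CHO cells after compound addition; cells pre-incubated 18 h at 37 C/5% CO2 and dye-loaded 1 h.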

[16] = cAMP Responsive Elements (CRE) small molecule agonists, cell-based qHTS assay (AID 1963590)
Summary of the method: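 Test agents in DMSO were incubated 3 h at 37 C/5% CO2 with CRE-bla HEK 293T cells seeded 18 h earlier; LiveBLAzer B/G FRET substrate was added and read after 2 h at room temperature.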

[17] = cAMP Responsive Elements (CRE) small molecule antagonists, cell-based qHTS assay (AID 1963591; active = well fitted inhibition curve with a large enough effect in the signal ratio in the repeat runs, not every such curve was filed as active; the % refers to the signal ratio)
Summary of the method: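 Reporter line CRE-bla HEK 293T in dialyzed-FBS DMEM; cells preincubated 18 h, treated 3 h with compound plus NKH477 (0.25 uM final); LiveBLAzer FRET, 2 h RT.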

[18] = target: Beta-2 adrenergic receptor (Homo sapiens) (UniProt P07550); experiment: Adrenergic beta2 receptor (ADRB2) small molecule antagonists, cell-based qHTS assay (AID 1963592); also: series mostly up to about 92 µM; nearly all actives have a fitted effect of over 50% in size
Summary of the method: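 Assay format: CHO-ADRB2 cells, 18-20hr seeding at 37C/5% CO2, then compound plus 1nM isoproterenol agonist mix for 0.5hr RT. Homogeneous time-resolved fluorescence cAMP detection after 1hr, expressed as 665/615 nm ratio.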

[19] = target: Beta-2 adrenergic receptor (Homo sapiens) (UniProt P07550); experiment: Adrenergic beta2 receptor (ADRB2) small molecule agonists, cell-based qHTS assay (AID 1963593);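 also: CHO cells stably overexpressing human ADRB2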
Summary of the method: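 CHO cells stably over-expressing ADRB2 were plated overnight at 37C, then dosed with compounds plus a stimulation mix containing 100uM IBMX and 25uM Ro-20-1724 for 0.5hr at room temperature. cAMP was measured by HTRF competition, 1hr.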

[20] = target: D(2) dopamine receptor (Homo sapiens) (UniProt P14416); experiment: Dopamine D2 receptor (DRD2) small molecule agonists, cell-based qHTS assay (AID 1963594); also: nearly all actives have a fitted effect of over 35% in size
Summary of the method: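 HEK293 cells stably expressing human DRD2, pre-treated with PDE inhibitor Ro20-1724 (0.1 mM final) and compound 10 min at room temperature, then stimulated with NKH477 (200nM […]) for 30 min. cAMP read by HTRF (665/620 nm).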

Measured: Potency

D(2) dopamine receptor (Homo sapiens), sequence (P14416 whole entry, looked up): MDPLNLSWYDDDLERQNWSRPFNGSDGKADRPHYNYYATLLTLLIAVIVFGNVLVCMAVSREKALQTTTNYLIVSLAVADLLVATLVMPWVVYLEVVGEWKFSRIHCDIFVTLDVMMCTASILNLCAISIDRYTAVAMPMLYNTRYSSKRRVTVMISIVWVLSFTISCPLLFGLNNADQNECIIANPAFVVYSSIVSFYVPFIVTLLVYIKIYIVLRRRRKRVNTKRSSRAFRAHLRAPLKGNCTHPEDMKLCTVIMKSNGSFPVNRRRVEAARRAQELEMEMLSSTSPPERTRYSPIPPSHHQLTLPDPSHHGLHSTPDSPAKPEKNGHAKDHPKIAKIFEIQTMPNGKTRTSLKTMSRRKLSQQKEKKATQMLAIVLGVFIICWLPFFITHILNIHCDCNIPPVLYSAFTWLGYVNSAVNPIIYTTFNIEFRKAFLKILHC
5-hydroxytryptamine receptor 2A (Homo sapiens), sequence (P28223 whole entry, looked up): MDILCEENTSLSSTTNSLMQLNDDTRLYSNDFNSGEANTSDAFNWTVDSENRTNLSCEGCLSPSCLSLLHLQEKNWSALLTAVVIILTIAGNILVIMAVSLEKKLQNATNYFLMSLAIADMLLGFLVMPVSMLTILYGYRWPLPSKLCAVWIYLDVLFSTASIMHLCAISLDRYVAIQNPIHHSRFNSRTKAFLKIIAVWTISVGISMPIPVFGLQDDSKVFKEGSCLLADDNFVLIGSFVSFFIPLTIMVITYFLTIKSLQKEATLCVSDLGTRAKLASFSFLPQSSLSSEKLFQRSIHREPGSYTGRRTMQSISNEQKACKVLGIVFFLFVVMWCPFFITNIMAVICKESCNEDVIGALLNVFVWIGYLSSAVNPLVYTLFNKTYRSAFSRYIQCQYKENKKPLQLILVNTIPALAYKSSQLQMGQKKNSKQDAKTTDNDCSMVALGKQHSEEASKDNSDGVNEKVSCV
Gonadotropin-releasing hormone receptor (Homo sapiens), sequence (P30968 whole entry, looked up): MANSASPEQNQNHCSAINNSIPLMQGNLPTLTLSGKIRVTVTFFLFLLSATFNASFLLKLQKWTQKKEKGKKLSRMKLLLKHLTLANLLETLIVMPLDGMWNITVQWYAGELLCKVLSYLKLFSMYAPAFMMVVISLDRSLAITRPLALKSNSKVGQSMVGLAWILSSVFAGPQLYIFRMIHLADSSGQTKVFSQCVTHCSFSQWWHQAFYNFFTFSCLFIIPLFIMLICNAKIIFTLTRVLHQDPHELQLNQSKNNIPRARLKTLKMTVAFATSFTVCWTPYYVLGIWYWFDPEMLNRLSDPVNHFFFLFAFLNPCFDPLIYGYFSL
KiSS-1 receptor (Homo sapiens), sequence (Q969F8 whole entry, looked up): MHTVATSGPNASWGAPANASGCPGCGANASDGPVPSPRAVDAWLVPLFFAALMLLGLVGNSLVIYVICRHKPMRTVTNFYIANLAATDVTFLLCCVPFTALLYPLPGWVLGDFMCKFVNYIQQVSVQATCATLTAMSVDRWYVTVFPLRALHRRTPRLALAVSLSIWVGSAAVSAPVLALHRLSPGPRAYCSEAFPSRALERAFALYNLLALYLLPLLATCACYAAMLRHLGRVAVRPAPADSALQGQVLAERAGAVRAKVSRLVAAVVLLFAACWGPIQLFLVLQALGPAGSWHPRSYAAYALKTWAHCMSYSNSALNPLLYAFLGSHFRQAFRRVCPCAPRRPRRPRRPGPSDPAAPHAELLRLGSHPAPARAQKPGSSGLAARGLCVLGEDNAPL
Beta-2 adrenergic receptor (Homo sapiens), sequence (P07550 whole entry, looked up): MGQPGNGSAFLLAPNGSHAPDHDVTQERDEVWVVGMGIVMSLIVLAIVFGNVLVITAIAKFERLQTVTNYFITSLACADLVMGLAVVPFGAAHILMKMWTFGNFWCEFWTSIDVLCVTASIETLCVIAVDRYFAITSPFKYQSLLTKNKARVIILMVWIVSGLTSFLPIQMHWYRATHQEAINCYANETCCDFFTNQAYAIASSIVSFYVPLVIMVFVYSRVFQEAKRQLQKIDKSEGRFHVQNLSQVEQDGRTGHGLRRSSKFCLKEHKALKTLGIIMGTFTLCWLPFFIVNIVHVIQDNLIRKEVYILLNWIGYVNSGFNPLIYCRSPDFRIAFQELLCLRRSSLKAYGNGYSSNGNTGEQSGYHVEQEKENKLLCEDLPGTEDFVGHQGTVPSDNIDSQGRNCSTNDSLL
Muscarinic acetylcholine receptor M1 (Homo sapiens), sequence (P11229 whole entry, looked up): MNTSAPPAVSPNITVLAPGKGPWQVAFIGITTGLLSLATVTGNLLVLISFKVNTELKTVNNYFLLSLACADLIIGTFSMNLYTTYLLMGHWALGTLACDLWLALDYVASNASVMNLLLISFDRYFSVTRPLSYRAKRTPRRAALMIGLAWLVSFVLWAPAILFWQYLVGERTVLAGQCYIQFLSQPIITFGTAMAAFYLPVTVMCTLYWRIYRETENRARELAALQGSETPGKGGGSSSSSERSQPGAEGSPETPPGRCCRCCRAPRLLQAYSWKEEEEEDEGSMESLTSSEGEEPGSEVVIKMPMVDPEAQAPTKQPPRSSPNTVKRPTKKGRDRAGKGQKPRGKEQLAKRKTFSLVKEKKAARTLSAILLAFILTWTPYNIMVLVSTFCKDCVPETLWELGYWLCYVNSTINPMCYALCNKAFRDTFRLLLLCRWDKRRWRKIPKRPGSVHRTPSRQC

N=C(N=C(N)N)N1CCOCC1
not listed: [19] | [20]
inactive: all other assays above

CCCSSCCC
inactive: all assays above

[K+]
inactive: all assays above

ON=C1CCCCC1
inactive and 68.6 µM (active): [2]
inactive: all other assays above

Cc1ccccc1OCC1CO1 (stereo not drawn)
inactive: all assays above

CCCCCCCCc1ccc(Nc2ccc(CCCCCCCC)cc2)cc1
inactive: all assays above
